The values that follow come from PMC4336329 (PLoS ONE, 2015).

Among all 310,000 compounds or so, about 14,000 (4.5%) showed an effect of 50% or more. The effect is printed as a negative number. The entries come from a sample that favours strong results as a whole.
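Also: peak tail current of the secondary pulse compared with the same well before compound.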

Chain of human ether-à-go-go-related gene (hERG) potassium channel (Q12809 whole entry, looked up): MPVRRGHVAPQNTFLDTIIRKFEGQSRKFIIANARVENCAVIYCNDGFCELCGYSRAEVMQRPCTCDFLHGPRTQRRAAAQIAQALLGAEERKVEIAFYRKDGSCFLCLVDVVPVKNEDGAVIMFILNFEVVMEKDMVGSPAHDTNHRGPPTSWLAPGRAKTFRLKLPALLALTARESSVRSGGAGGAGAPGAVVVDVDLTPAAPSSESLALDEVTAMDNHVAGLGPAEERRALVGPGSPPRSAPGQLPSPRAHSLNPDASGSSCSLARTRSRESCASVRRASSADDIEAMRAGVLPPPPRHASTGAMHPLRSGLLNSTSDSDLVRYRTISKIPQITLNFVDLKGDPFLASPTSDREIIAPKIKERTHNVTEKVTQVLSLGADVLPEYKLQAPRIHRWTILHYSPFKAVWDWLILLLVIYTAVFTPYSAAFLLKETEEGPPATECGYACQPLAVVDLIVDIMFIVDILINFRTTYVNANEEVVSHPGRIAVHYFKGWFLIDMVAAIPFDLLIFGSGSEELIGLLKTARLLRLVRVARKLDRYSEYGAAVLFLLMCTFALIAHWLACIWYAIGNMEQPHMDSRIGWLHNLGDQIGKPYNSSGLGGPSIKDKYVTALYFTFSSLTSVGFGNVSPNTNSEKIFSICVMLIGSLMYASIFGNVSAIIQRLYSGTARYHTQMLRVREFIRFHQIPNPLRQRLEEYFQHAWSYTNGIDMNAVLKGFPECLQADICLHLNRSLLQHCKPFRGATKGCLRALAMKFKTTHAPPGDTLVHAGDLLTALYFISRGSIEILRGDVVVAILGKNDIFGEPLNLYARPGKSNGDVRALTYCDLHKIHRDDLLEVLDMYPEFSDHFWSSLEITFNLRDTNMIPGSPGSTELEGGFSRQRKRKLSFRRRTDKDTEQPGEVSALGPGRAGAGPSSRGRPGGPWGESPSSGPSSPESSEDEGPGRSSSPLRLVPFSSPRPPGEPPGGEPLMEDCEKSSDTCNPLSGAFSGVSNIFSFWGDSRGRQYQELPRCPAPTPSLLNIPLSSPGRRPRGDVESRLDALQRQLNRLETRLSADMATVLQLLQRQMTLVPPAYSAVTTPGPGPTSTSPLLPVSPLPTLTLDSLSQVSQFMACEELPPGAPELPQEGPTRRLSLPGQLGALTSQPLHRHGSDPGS

This assay addresses human ether-à-go-go-related gene (hERG) potassium channel (human, UniProt Q12809). The assay can be described thus: primary screen, population patch clamp on CHO cells stably expressing hERG; higher = less effect of the substance.
Turning to `CCCCN(C)CCNC(=O)CN1C(=O)CSc2ccc(S(=O)(=O)N3CCOCC3)cc21`, the “hERG current change (%, negative = inhibition) at 10uM” value is listed as 2.2%.

In the case of `CCN(CC(=O)Nc1cc(Cl)ccc1C)C(=O)CN1C(=O)NC2(CCCC2)C1=O`, the “hERG current change (%, negative = inhibition) at 10uM” value was 8.3%.

Turning to `COc1cc(CN2CCC(n3nccc3NC(=O)CCCc3ccccc3)CC2)ccc1O`, the “hERG current change (%, negative = inhibition) at 10uM” value is -31.1%.

For `C/C(=N\OCC(=O)NCC(F)(F)F)c1cc2ccccc2o1`, the “hERG current change (%, negative = inhibition) at 10uM” value is listed as -1.58%.

Turning to `O=C(Nc1cccc(-c2ccc(F)cc2)c1)C1CCCN(Cc2cccnc2)C1` (centres unmarked), the “hERG current change (%, negative = inhibition) at 10uM” value was -60.2%.

As for `CC1=C(C(=O)Nc2cccc(C(=O)NC3CCCCC3C)c2)SCCO1` (centres unmarked), the “hERG current change (%, negative = inhibition) at 10uM” value is recorded as -17.8%.

With `CC(=O)Oc1ccc2oc(=O)c3c(c2c1)CCCN3C(=O)CN1CCOCC1`, the “hERG current change (%, negative = inhibition) at 10uM” value amounted to 1.97%.

On to `Cc1ncc(CN2CCC(CO)(CCOc3ccccc3)CC2)s1`, for which the “hERG current change (%, negative = inhibition) at 10uM” value is on record as -70.1%.

In the case of `CCCc1cnc(N2CCN(C(=O)c3c(-c4ccccc4)noc3C)CC2)nc1`, the “hERG current change (%, negative = inhibition) at 10uM” value came to -24.5%.

As for `COc1ccc(C2CC(C(F)(F)F)n3nc(C(=O)Nc4ccc5c(c4)OCO5)cc3N2)cc1` (centres unmarked), the “hERG current change (%, negative = inhibition) at 10uM” value was 10.5%.

Consider `CC(C)(C)OC(=O)N1CCC(NC(=O)c2nc[nH]c2C(=O)NC2CCN(C(=O)OC(C)(C)C)CC2)CC1`, for which the “hERG current change (%, negative = inhibition) at 10uM” value stood at -31.5%.

With `CN(C)S(=O)(=O)c1cccc(NC(=O)COC(=O)c2cn(-c3ccccc3)nc2-c2ccccc2)c1`, the “hERG current change (%, negative = inhibition) at 10uM” value turned out to be 12.3%.

Turning to `COc1ccc(CC(=O)Nc2sc3c(c2C#N)CC(C)(C)NC3(C)C)cc1OC`, the “hERG current change (%, negative = inhibition) at 10uM” value is -3.63%.

As for `NC(=O)C1CCN(CC(=O)N2c3ccccc3CCc3ccccc32)CC1`, the “hERG current change (%, negative = inhibition) at 10uM” value is given as 19.3%.

With `O=C(NC1CCCCC1)c1ccc(S(=O)(=O)NCc2cccnc2)cc1`, the “hERG current change (%, negative = inhibition) at 10uM” value is 5.88%.

On to `O=C(C1=C[C@H](c2coc3ccccc3c2=O)C[C@H](OCc2ccc(CO)cc2)O1)N1CCN(Cc2ccccc2)CC1`, for which the “hERG current change (%, negative = inhibition) at 10uM” value is given as -61.7%.

Take `Cc1ccc(NC(=O)c2cc([N+](=O)[O-])ccc2N2CCOCC2)cc1C`: the “hERG current change (%, negative = inhibition) at 10uM” value is given as -42.3%.

Consider `COc1ccc(/C=N/n2cnc3c([nH]c4ccc(F)cc43)c2=O)cc1CSc1ccccn1`, for which the “hERG current change (%, negative = inhibition) at 10uM” value was 20.6%.

As to `Cc1cc(C)c2sc(N(CCCN(C)C)C(=O)c3ccc(S(=O)(=O)N(C)C4CCCCC4)cc3)nc2c1.Cl`, the “hERG current change (%, negative = inhibition) at 10uM” value is listed as -81.4%.

`F[B-](F)(F)F.O=[N+]([O-])c1ccc2nc(-[n+]3c(-c4ccccc4)cc(-c4ccccc4)cc3-c3ccccc3)[nH]c2c1`: the “hERG current change (%, negative = inhibition) at 10uM” value is on record as -61.8%.

Regarding `O=C(NCCC1CCCCN1S(=O)(=O)c1cccs1)C(=O)Nc1cccc(F)c1` (centres unmarked), the “hERG current change (%, negative = inhibition) at 10uM” value is -50.1%.

For `COc1ccc(/C=N/n2cnc3c([nH]c4ccc(Br)cc43)c2=O)cc1CN1CCOCC1`, the “hERG current change (%, negative = inhibition) at 10uM” value turned out to be -8.88%.

For `CCc1ccc(NC2=NC(C(=O)NC3CCCCC3)CC(=O)N2)cc1` (centres unmarked), the “hERG current change (%, negative = inhibition) at 10uM” value is 14.9%.

For `CC(=O)Nc1ccc2c(c1)nc(CCN1CCN(C)CC1)n2C`, the “hERG current change (%, negative = inhibition) at 10uM” value was determined as -2.56%.

For the molecule `CSc1ccccc1NC(=O)CN(Cc1ccccc1)S(C)(=O)=O`, the “hERG current change (%, negative = inhibition) at 10uM” value was found to be 4.1%.

For the molecule `CN(Cc1ccccc1F)C(=O)c1ccc(NS(=O)(=O)c2ccc3[nH]c(=O)[nH]c3c2)cc1`, the “hERG current change (%, negative = inhibition) at 10uM” value is recorded as 6.14%.

As for `O=C(c1nc2ccccn2c1CNCC1OCCc2ccccc21)N1CCOCC1` (centres unmarked), the “hERG current change (%, negative = inhibition) at 10uM” value is reported as -0.852%.

Regarding `Cc1nc2ccccc2n1C1CCN(C(=O)Nc2ccccc2)CC1`, the “hERG current change (%, negative = inhibition) at 10uM” value is given as -60.5%.

`CCNc1c2c(nc3ccccc13)CC(C)(C)CC2=O.O=C(O)C(=O)O`: the “hERG current change (%, negative = inhibition) at 10uM” value is -69.9%.

As to `S=C1NC(c2ccccc2)=CC(c2ccccc2)N1` (centres unmarked), the “hERG current change (%, negative = inhibition) at 10uM” value is reported as 6.64%.

In the case of `Cc1c(C(=O)NCCCN2CCOCC2)sc2nc(-c3ccccc3)cn12`, the “hERG current change (%, negative = inhibition) at 10uM” value is -48.5%.

`CC(C)[C@H](NS(=O)(=O)c1ccc(Cl)cc1)C(=O)OCC(=O)c1c(N)n(C)c(=O)n(C)c1=O`: the “hERG current change (%, negative = inhibition) at 10uM” value is -39.9%.

`Cc1ccc(C(=O)Nc2nnc(-c3ccc(C(C)(C)C)cc3)s2)cc1`: the “hERG current change (%, negative = inhibition) at 10uM” value is 4.81%.

As for `O=C(OCc1ccccc1)c1cc(S(=O)(=O)N2CCCCC2)ccc1N1CCOCC1`, the “hERG current change (%, negative = inhibition) at 10uM” value is -27.3%.

As to `O=c1[nH]c(CN2CCN(c3ccccc3)CC2)nc2ccccc12`, the “hERG current change (%, negative = inhibition) at 10uM” value is 1.55%.

Consider `CC(=O)NCCn1c(SCC(=O)NCc2ccco2)nc2ccccc2c1=O`, for which the “hERG current change (%, negative = inhibition) at 10uM” value is -23.9%.

Take `CCc1ccc(Nc2ccc(C(N)=O)cc2[N+](=O)[O-])cc1`: the “hERG current change (%, negative = inhibition) at 10uM” value is recorded as 8.56%.

For the molecule `Cc1ccc(C)c(N(CC(=O)NC(C)(C)C)C(=O)CCC(=O)Nc2nccs2)c1`, the “hERG current change (%, negative = inhibition) at 10uM” value is recorded as 2.56%.

As for `COC(=O)c1cc2c(C)nn(-c3ccccc3)c2s1`, the “hERG current change (%, negative = inhibition) at 10uM” value was 2.91%.

For `CC(C)Oc1ccc(S(=O)(=O)N2CCOCC2)cc1NC(=O)c1cc([N+](=O)[O-])ccc1N1CCOCC1`, the “hERG current change (%, negative = inhibition) at 10uM” value is recorded as -45.7%.

For `CNC(=O)c1c(NC(=O)c2ccc(N3C(=O)CCC3=O)cc2)sc2c1CCCC2`, the “hERG current change (%, negative = inhibition) at 10uM” value was -13.3%.

For the molecule `Cn1cc2cccc([N+](=O)[O-])c2n1`, the “hERG current change (%, negative = inhibition) at 10uM” value came out at 2.69%.

`O=C(Nc1ccc(Cc2ccncc2)cc1)c1cccc([N+](=O)[O-])c1`: the “hERG current change (%, negative = inhibition) at 10uM” value is recorded as 13.6%.

Regarding `O=C(c1ccc(Cl)cc1)N1CCN(c2ncccn2)CC1`, the “hERG current change (%, negative = inhibition) at 10uM” value was 6.85%.

Turning to `CCC1CCc2sc(C(=O)NCc3ccccn3)cc2C1` (centres unmarked), the “hERG current change (%, negative = inhibition) at 10uM” value was -3.79%.

As for `CC12CCC(C(=O)N(CC(O)CN3CCN(Cc4ccccc4)CC3)C1=O)C2(C)C.Cl` (centres unmarked), the “hERG current change (%, negative = inhibition) at 10uM” value is -6.03%.

Regarding `O=C(CCC(=O)c1ccc(F)cc1)NC1CCCN(Cc2ccccc2F)C1` (centres unmarked), the “hERG current change (%, negative = inhibition) at 10uM” value was -19.4%.
